Test systems include NCI-H23 lung; NCI-H226 lung; NCI-H322M lung; HOP-62 NSCLC; NCI-H460 lung; HOP-92 NSCLC; NCI-H522 lung; A549/ATCC NSCLC; 786-0 renal; COLO 205 colon; DU-145 prostate; K-562 leukemia; MALME-3M melanoma; MDA-MB-231 breast; RXF 393 renal; SF-268 CNS; SF-295 CNS; SF-539 CNS; UACC-257 melanoma; M14 melanoma.
What all share (test): NCI-60 one-dose screen, 48 h (100 = growth as untreated, 0 = no growth, -100 = all killed)
Holding throughout (conditions): 10 µM unless noted

The structures appear in SMILES notation. Compounds without any hit were thinned out: in the full panel of roughly 83,000, 20% have a hit.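 Activity criterion: percent growth below 10, measured after cells in 96-well plates were exposed to a single compound concentration for 48 hours.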 A number with no mark means an inactive call. Activity calls are given as the source filed them.

On to `O=C(c1ccc(Cl)cc1)c1ccc(OCCCN2CCN(c3ccncc3)CC2)cc1`, for which the growth is 38.4% with NCI-H23 lung; 49.4% with NCI-H226 lung; 82.1% in the assay with NCI-H322M lung; 38.7% in the assay with HOP-62 NSCLC; 48.6% in the assay on NCI-H460 lung; 14.9% with HOP-92 NSCLC. Besides, the growth in the assay with NCI-H522 lung was 52.6%; with A549/ATCC NSCLC, 55.5%; with 786-0 renal, 33.5%; in the assay with COLO 205 colon it was -49.7% (active); in the assay on DU-145 prostate it was 62.1%; in the assay on K-562 leukemia, 1.45% (active). Also, the growth in the assay with MALME-3M melanoma is -54.1% (active); in the assay with MDA-MB-231 breast, 17.2%; in the assay with RXF 393 renal, 32.8%; in the assay with SF-268 CNS it was 73.2%; with SF-295 CNS, 17.6%; with SF-539 CNS, 16.7%. The growth in the assay on UACC-257 melanoma is 42.4%; in the assay on M14 melanoma, -36.2% (active).
With `Clc1ccc(-c2ccc(OCCCN3CCN(c4ccncc4)CC3)cc2)cc1`, the growth in the assay on NCI-H23 lung is 50.7%; in the assay with NCI-H226 lung, 62.5%; in the assay with NCI-H322M lung, 91%; in the assay with HOP-62 NSCLC it was 54.3%; in the assay on NCI-H460 lung it was -6.61% (active); in the assay on HOP-92 NSCLC, 15.9%. Further, the growth in the assay on NCI-H522 lung was 67.8%; with A549/ATCC NSCLC it was 59.1%; with 786-0 renal, 56.4%; in the assay on COLO 205 colon, -77.8% (active); in the assay with DU-145 prostate it was 69.1%; with K-562 leukemia, -45.6% (active). Further, the growth in the assay with MALME-3M melanoma is 84.2%; with MDA-MB-231 breast it was 33.1%; in the assay with RXF 393 renal it was 15.3%; with SF-268 CNS it was 75.9%; in the assay with SF-295 CNS, 40.6%; in the assay with SF-539 CNS, 30%. Further, the growth is 90.2% in the assay with UACC-257 melanoma and -54.6% (active) with M14 melanoma.
On to `Cc1cc2nc3c4ccccc4n(CCCN(C)C)c3nc2cc1C`, for which the growth was -53.4% (active) in the assay on NCI-H23 lung; 4.65% (active) in the assay on NCI-H226 lung; -22.6% (active) in the assay with NCI-H322M lung; -0.831% (active) in the assay with HOP-62 NSCLC; -25.7% (active) in the assay with NCI-H460 lung; -18.2% (active) in the assay on HOP-92 NSCLC. The growth in the assay on NCI-H522 lung was -58.7% (active); with A549/ATCC NSCLC, 6.71% (active); in the assay on 786-0 renal, 3.7% (active); in the assay with COLO 205 colon, -86.3% (active); in the assay with DU-145 prostate, 2.68% (active); in the assay on K-562 leukemia it was -4.14% (active). The growth with MALME-3M melanoma was -89.6% (active); in the assay on MDA-MB-231 breast it was -23.4% (active); with RXF 393 renal it was -62.1% (active); with SF-268 CNS, -38.6% (active); in the assay with SF-295 CNS, -30.4% (active); in the assay on SF-539 CNS, -69.4% (active). In addition, the growth was -81.2% (active) with UACC-257 melanoma and -74.4% (active) in the assay on M14 melanoma.
For `Cc1cc(=O)oc2cc(OCCCOc3ccc(/C=C/C(=O)Nc4ccccc4N)cc3)ccc12`, the growth is 45.2% with NCI-H23 lung; 18.4% in the assay on NCI-H226 lung; 54.7% in the assay on NCI-H322M lung; 16.7% in the assay with HOP-62 NSCLC; 14.5% with NCI-H460 lung; 43.4% in the assay with HOP-92 NSCLC. For the same compound, the growth in the assay on NCI-H522 lung is -13.8% (active); with A549/ATCC NSCLC it was 25.8%; in the assay on 786-0 renal, 26.1%; in the assay on COLO 205 colon, -53.6% (active); in the assay with DU-145 prostate, 33.1%; in the assay with K-562 leukemia, 18.2%. Moreover, the growth in the assay with MALME-3M melanoma is 42%; in the assay with MDA-MB-231 breast, -2.67% (active); with RXF 393 renal, 49.5%; in the assay with SF-268 CNS, 21.9%; in the assay with SF-295 CNS it was 27.4%; in the assay on SF-539 CNS, 1.75% (active). Moreover, the growth is 38.2% in the assay on UACC-257 melanoma and 41.8% in the assay on M14 melanoma.
In the case of `Nc1nc(C(F)(F)F)cs1`, the growth in the assay with NCI-H23 lung was 104%; with NCI-H226 lung, 98.9%; in the assay on NCI-H322M lung, 104%; with HOP-62 NSCLC, 101%; in the assay with NCI-H460 lung, 107%; with HOP-92 NSCLC, 107%. Further, the growth in the assay with NCI-H522 lung was 98.3%; in the assay on A549/ATCC NSCLC it was 103%; in the assay on 786-0 renal it was 98.4%; in the assay on COLO 205 colon it was 114%; in the assay with DU-145 prostate, 109%; in the assay on K-562 leukemia, 99.9%. The growth was 103% in the assay with MALME-3M melanoma; 117% in the assay with MDA-MB-231 breast; 112% in the assay on RXF 393 renal; 99.3% in the assay with SF-268 CNS; 103% in the assay on SF-295 CNS; 106% in the assay with SF-539 CNS. Besides, the growth in the assay on UACC-257 melanoma is 104%; with M14 melanoma, 108%.
In the case of `CCCCCCCCc1ccc(C(=O)Nc2ccc(C)cc2C(=O)O)cc1C`, the growth in the assay with NCI-H23 lung was 99.6%; in the assay with NCI-H226 lung, 89.4%; in the assay on NCI-H322M lung, 99.3%; with HOP-62 NSCLC, 96.2%; in the assay with NCI-H460 lung it was 92.7%; with HOP-92 NSCLC, 99%. In addition, the growth was -0.59% (active) in the assay with NCI-H522 lung; 85.8% in the assay on A549/ATCC NSCLC; 104% in the assay on 786-0 renal; 114% in the assay with COLO 205 colon; 105% in the assay on DU-145 prostate; 71.2% in the assay with K-562 leukemia. The growth is 96.5% with MALME-3M melanoma; 98.1% in the assay with MDA-MB-231 breast; 109% in the assay with RXF 393 renal; 99.9% with SF-268 CNS; 73.6% in the assay on SF-295 CNS; 99.1% with SF-539 CNS. Moreover, the figures for the growth in the assay with UACC-257 melanoma and with M14 melanoma were 95% and 99.9%, respectively.
Consider `NS(=O)(=O)c1ccc(N=Nc2c(O)n(CC(=O)Nc3ccccc3Cl)c3ccccc23)cc1`, for which the growth in the assay on NCI-H23 lung was 30%; in the assay with NCI-H226 lung, -1.16% (active); in the assay on NCI-H322M lung, 29.2%; with HOP-62 NSCLC it was 17.6%; with NCI-H460 lung, 14.5%; in the assay with HOP-92 NSCLC, 33.7%. In addition, the growth is 51.8% in the assay with NCI-H522 lung; 18.5% in the assay with A549/ATCC NSCLC; 11.9% with 786-0 renal; -19.1% (active) in the assay on COLO 205 colon; 28.8% in the assay with DU-145 prostate; 16.2% in the assay on K-562 leukemia. Moreover, the growth with MALME-3M melanoma was 16%; in the assay with MDA-MB-231 breast it was 15.4%; in the assay on RXF 393 renal, 24.4%; in the assay with SF-268 CNS, 77.4%; in the assay on SF-295 CNS, 15.1%; with SF-539 CNS it was -10% (active). Moreover, the growth in the assay on UACC-257 melanoma was 53.2%; with M14 melanoma, 23.8%.

The record behind these values is PubChem BioAssay (NCI).
